Assay outcomes from PubChem BioAssay.
Shown are actives, neighbours in structure and some others; about 3.4% of the full set was active somewhere.
Tau FP inhib: blocks human tau fibril formation measured by polarization | Potency, µM (series often up to 57.7 µM), inactives show at the top dose activity, negative = inhibition, most hits filed as inhibitors | P10636 | 280,000 tested, 0.39% active | K18 P301L tau heparin fibrillization, Alexa594 FP, 6 h; further: nearly all actives have a fitted effect of over 55% in size
Target sequence (P10636 561-689 P618L limits assumed): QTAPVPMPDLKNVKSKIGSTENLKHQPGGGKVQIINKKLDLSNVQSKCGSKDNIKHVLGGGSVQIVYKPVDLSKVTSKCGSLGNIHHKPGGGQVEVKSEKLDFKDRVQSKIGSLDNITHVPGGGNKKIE
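Recombinant K18 P301L […], labeled with Alexa 594 at 0.24 uM over 15 uM unlabeled; heparin inducer 20 uM final; 37 C, 6 hr; FP endpoint.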
GoLoco inh red: blocks human Gai1 binding to RGS12 GoLoco peptide, red readout. P63096. Gai1:RGS12 GoLoco peptide FP, rhodamine, 10 min. Potency, µM (doses to about 61.6 µM), inactives show at the highest dose activity, negative = inhibition, hits mostly inhibitors. 230,000 tested, 0.44% active; active means well fitted inhibition curve with a large enough effect, not every such curve was filed as active; inactive means no such curve, though single readings can be large or run the other way; further: nearly all actives have a fitted effect of over 30% in size
Target sequence (P63096 whole entry, looked up): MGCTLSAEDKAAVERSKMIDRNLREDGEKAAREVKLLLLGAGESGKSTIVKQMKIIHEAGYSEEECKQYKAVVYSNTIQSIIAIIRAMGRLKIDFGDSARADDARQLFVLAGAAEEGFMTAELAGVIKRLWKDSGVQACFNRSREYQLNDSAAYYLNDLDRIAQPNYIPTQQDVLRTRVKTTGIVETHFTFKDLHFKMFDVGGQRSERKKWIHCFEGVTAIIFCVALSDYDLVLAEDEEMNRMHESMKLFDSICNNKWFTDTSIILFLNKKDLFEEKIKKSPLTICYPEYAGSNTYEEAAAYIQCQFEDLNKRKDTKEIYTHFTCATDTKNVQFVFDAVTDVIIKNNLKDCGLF
Tau ThT inhib: inhibitors of human tau fibril formation, thioflavin T binding | Potency, µM (top dose mostly 57.4 µM), inactives show at the highest dose activity, negative = inhibition, actives largely listed as inhibitors | 270,000 tested, 2.1% active | AID 1460 | P10636 | recombinant tau K18 P301L, heparin-induced fibrillization, ThT fluorescence; further: nearly all actives have a fitted effect of over 55% in size
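ThT emission at 510 nm, taken 1 hr after adding 30 uM dye, quantifies aggregates formed when 20 uM heparin acts on human tau K18 P301L for 6 hr at 37 C.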
KDM4E inh: inhibitors of human JMJD2E histone demethylase. B2RXH2. JMJD2E catalytic domain, FDH-coupled NADH fluorescence (FDH is formaldehyde dehydrogenase). Potency, µM (top dose mostly 57.1 µM), for inactives: at the highest dose activity change, negative = inhibition, usual class: inhibitors. 230,000 tested, 1.6% active; active means well fitted inhibition curve with a large enough effect, not every such curve was filed as active; inconclusive means small, poorly fitted or top-dose-only effect, or another doubt; inactive means no such curve, though single readings can be large or run the other way;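 further: 0% = wells with enzyme and -100% = buffer wells without enzyme; nearly all actives have a fitted effect of over 50% in size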
Tau fluor cs: counter-screen for tau fibril formation inhibitors | tau K18 P301L (four-repeat tau fragment) Alexa594 fluorescence, heparin fibrillization | Potency, µM (series often up to 57.7 µM), for the others: at the top dose activity change, negative = decrease | AID 1463 | 280,000 tested, 0.93% active; further: nearly all actives have a fitted effect of over 55% in size
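Human K18 P301L tau (15 uM unlabeled plus 0.24 uM Alexa 594-labeled, final) in 100 mM sodium acetate pH 7 was mixed with compound and 20 uM heparin and incubated 6 hr at 37 C.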
Numbers without * were called inactive; ? = inconclusive; . = no result given; ! = a repeat was not active; [ ] = another dose, or the depositor's remark. Unless noted, the call rests on the fitted dose curve; in most records, active means well fitted curve in the direction sought with a large enough effect; inconclusive means small, poorly fitted or top-dose-only effect, or another doubt; inactive means no such curve, though single readings can be large; an effect the other way counts as inactive or inconclusive. Unless noted, on the % scale 0 is the no-effect control and ±100 the full control effect; potency means the concentration at half of the fitted maximal effect.

SMILES	Tau FP inhib	GoLoco inh red	Tau ThT inhib	KDM4E inh	Tau fluor cs
CN(Cc1ccco1)c1ccnc(-c2ccoc2)n1	?	-22.8%	22.4µM*	25.1µM*	?
COc1ccc(OC)c(Nc2ncc3c(n2)CCN(Cc2cc(OC)c(OC)c(OC)c2)C3)c1	11.5%	.	-8.0%	.	-11.2%
O=C(Nc1cccc(C(F)(F)F)c1)c1ccc2nc(N3C(=O)CCC3=O)sc2c1	?	1.7%	-10.8%	?	-19.3%
COc1ccc(N2CCN(C(=O)c3nc(-c4ccc(Cl)cc4)n4c3CCCCC4)CC2)cc1	6.4%	.	?	.	-14.6%
COc1ccccc1NC(=O)C1=C(C)NC(=O)NC1c1ccccc1[N+](=O)[O-] (stereo not drawn)	-14.6%	-18.6%	?	?	-23.1%
Cc1cc([N+](=O)[O-])nn1CCCC(=O)Nc1cc(Oc2ccccc2)cc([N+](=O)[O-])c1	11.3%	5.2%	-10.0%	3.0%	10µM*[quencher]
CCc1nc2nc(C)cc(Nc3ccc(Br)cc3F)n2n1	5.7%	.	-1.6%	.	-1.5%
COc1ccccc1NC(=O)N1CCOc2ccccc21	4.0%	.	?	.	12.6µM*[quencher]
Cn1c(=O)c2c(nc(N/N=C/c3cccs3)n2Cc2ccccc2)n(C)c1=O	?	18.3%	-16.9%	12.3%	?
COc1cc(OC)c(NC(=S)Nc2cccc(C(C)=O)c2)cc1Cl	0.4%	4.5%	?	-1.5%	?
CCOC(=O)CN1C(=O)S/C(=C/c2ccc(N3CCCCC3)o2)C1=O	0.0%	-19.2%	?	-1.1%	-6.0%
COc1ccc(NC(=O)/C(C#N)=C/C=C/c2ccco2)cc1	8.8%	9.4%	7.08µM*	0.1%	-7.3%
CC(=O)Oc1cc(C)c(OC(C)=O)c2ccccc12	.	4.7%	.	.	.
CCN1/C(=C\C=C2\C(=O)N(C)C(=S)N2C)Sc2ccccc21	-14.2%	268.5%	2µM*	-5.3%	0.7%
O=c1nc2c(O)cccn2c2c1c(=O)[nH]c1ccccc12	?	24.4%	?	11.2µM*	-24.2%
Cc1ccc(-n2[nH]c(C)c(/C=N/Nc3ccc([N+](=O)[O-])cc3[N+](=O)[O-])c2=O)cc1	10µM*	2.1%	1.58µM*	-12.0%	3.16µM*[quencher]
COCCNC(=O)c1ccc(-n2c(-c3ccccc3)cc3c2CCCCC3)cc1	25.1µM*	.	-8.6%	.	?
[ClH+][Cu][ClH+].[Cu].[OH2+]c1ccc2ccccc2c1CN1CCCCC1.[OH2+]c1ccc2ccccc2c1CN1CCCCC1	.	-16.9%[14.2 µM]	.	.	.
CC1=C(c2ccc(C)cc2)S(=O)(=O)N(Cc2ccc(C(=O)Nc3ccc(C)c(F)c3)cc2)C1=O	?	.	12.3%	.	-17.2%
CCn1cc(/C=C/C(=O)Nc2ccn(Cc3c(F)c(F)cc(F)c3F)n2)cn1	?	8.0%	22.4µM*	2.5%	-8.5%
Cc1ccc(C2NC(=O)NC3=C2CCc2ccccc23)cc1 (stereo not drawn)	-1.0%	-6.8%	?	?	-3.9%
Cc1ccc(C(=O)Nc2ccc3c(c2)n(C)c(=O)c(=O)n3C)cc1	3.0%	.	?	.	-8.7%
Cc1ccccc1NS(=O)(=O)c1ccc2[nH]cc(C(=O)N3CCCCC3)c(=O)c2c1	3.1%	.	0.2%	.	5.1%
Cc1ccc(SCc2nc(-c3ccc(C(=O)NCc4ccccc4Cl)cc3)oc2C)cc1	-2.5%	.	-2.3%	.	-15.7%
CCc1ccc(CNc2ncc(-c3cccc(OC)c3)n2C)cc1	6.6%	.	-26.3%	.	-20.4%
SMILES	Tau FP inhib	GoLoco inh red	Tau ThT inhib	KDM4E inh	Tau fluor cs
COc1cccc(Nc2sc(C(=O)c3ccc(F)cc3)c(N)c2C(=O)NCc2ccc(Cl)cc2)c1	?	.	20µM*	.	?
COc1ccc(OC)c(/C=N/NC(=O)c2ccc(=O)[nH]n2)c1	-8.4%	15.3%	-3.6%	4.1%	7.1%
COc1ccccc1C1CCN(c2ccc([N+](=O)[O-])c(OC)c2)CC1	-10.0%	5.9%	8.91µM*	-1.8%	?
O=C(/C=C/c1cccc(Cl)c1)Nc1ncccn1	3.2%	0.1%	-10.2%	5.5%	-3.1%
CCc1nnc2c3ccccc3nc(N3CCN(c4cc(C)ccc4C)CC3)n12	-6.2%	.	?	.	-11.3%
Cc1cccc(OCc2nc(CC(=O)Nc3ccc(Cl)cc3)cs2)c1	?	.	1.3%	.	-25.2%
Cc1[nH]n(-c2ncc(-c3ccccc3)s2)c(=O)c1C(c1ccc(Br)cc1)C(C#N)C#N (stereo not drawn)	35.5µM*	15.1%	8.91µM*	-2.2%	?
O=C(NC1CCCCC1)C(c1ccc(O)c(O)c1)N(C(=O)Cn1nnc2ccccc21)c1cccc(O)c1 (stereo not drawn)	-3.6%	-2.0%	-7.0%	15.8µM*	-6.3%
COC(=O)CCSc1cc(NCCOC(C)=O)c([N+](=O)[O-])c2nonc12	-10.1%	1.1%	11.2µM*	1.5%	?
CN(CC(=O)Nc1cccc(F)c1)S(=O)(=O)c1ccc2c(c1)n(C)c(=O)c(=O)n2C	1.0%	.	1.0%	.	-4.5%
O=c1c2ccc(Cl)cc2nc(-c2cccc(C(F)(F)F)c2)n1O	2.4%	4.4%	-1.6%	31.6µM*	-2.9%
Oc1ccc(NC(=S)N=Nc2c(O)[nH]c3ccccc23)cc1	4.0%	7.6%	14.1µM*	-4.4%	?
Cc1cc(C(=O)N/N=C/c2cc(Cl)cc([N+](=O)[O-])c2O)n[nH]1	-10.7%	5.0%	12.6µM*	17.8µM*	?
CCC1=Nc2cc(C(=O)NCC3CCCO3)ccc2Sc2ccc(Cl)cc21 (stereo not drawn)	3.6%	-3.1%	-0.9%	3.9%	-5.1%
COc1ccc(C2NC(=O)NC3=C2CCc2ccccc23)cc1 (stereo not drawn)	?	-18.7%	25.1µM*	?	-19.3%
[O-][N+]1=c2ccc(Nc3ccccc3)cc2=NC12CCCCC2	?	9.6%	7.08µM*	?	?
CC1=CC2=NC(=O)/C(=C\c3cc(C)n(-c4cccc(Cl)c4)c3C)C(=N)N2O1	-8.1%	13.7%	-7.5%	28.2µM*	-12.4%
COc1ccc(/C=C/C(=O)c2ccc(Cl)s2)cc1O	?	-11.6%	7.94µM*	-27.7%	?
O=C(Nc1cccc(Cl)c1)Nc1nnc(CC2=CCCCC2)s1	11.2µM*	-1.5%	11.5%	-8.0%	?
Cc1ccc(S(=O)(=O)N/N=C/c2c[nH]c3ccccc23)cc1	12.2%	16.0%	?	1.8%	?
CCC1=Nc2cc(C(=O)NCC3CCCO3)ccc2Sc2ccc(Br)cc21 (stereo not drawn)	3.98µM*	10.7%	?	-6.7%	?
CC(C)CSc1n[nH]c(=S)s1	-3.2%	-11.6%	-6.6%	10µM*	-2.4%
